Results from PubChem BioAssay (Tox21).
Results filed as inconclusive are left out. Where a call stands in place of a potency, no number is given. The source made the active and inactive calls. Calls come from the whole dose curve; as a rule, active = well fitted inhibition curve with a large enough effect in the signal ratio in the repeat runs (not every such curve was filed as active); inconclusive = weak or mixed curves, or effect the other way; inactive = flat fitted curve, though single readings scatter; the % refers to the signal ratio.

Assay: cAMP Responsive Elements (CRE) small molecule antagonists, cell-based qHTS assay (AID 1963591)
Conditions: CRE-bla HEK293T, beta-lactamase FRET ratio; series mostly up to 92.4 µM
How it was run: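 Cells (CRE-bla HEK 293T, DMEM with 10% dialyzed FBS and 25 mM HEPES) are seeded and incubated 18 h. Compounds are added with NKH477 agonist at 0.25 uM final for 3 h, then FRET substrate for 2 h.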

Row | Structure (SMILES) | Potency
1 | OC[C@H]1O[C@@H]2O[C@H]3[C@H](O)[C@@H](O)[C@@H](O[C@H]4[C@H](O)[C@@H](O)[C@@H](O[C@H]5[C@H](O)[C@@H](O)[C@@H](O[C@H]6[C@H](O)[C@@H](O)[C@@H](O[C@H]7[C@H](O)[C@@H](O)[C@@H](O[C@H]8[C@H](O)[C@@H](O)[C@@H](O[C@H]9[C@H](O)[C@@H](O)[C@@H](O[C@H]1[C@H](O)[C@H]2O)O[C@@H]9CO)O[C@@H]8CO)O[C@@H]7CO)O[C@@H]6CO)O[C@@H]5CO)O[C@@H]4CO)O[C@@H]3CO | inactive
2 | CCCCCCCCCCCCOC(C)=O | inactive
3 | S=C(S)NCCNC(=S)S | inactive
4 | C=Cc1ccc(C(C)(C)C)cc1 | inactive
5 | CCN[C@H]1C[C@H](C)S(=O)(=O)c2sc(S(N)(=O)=O)cc21 | inactive
6 | O=c1c2ccccc2oc2ccccc12 | inactive
7 | Nc1ncn([C@H]2C[C@H](O)[C@@H](CO)O2)c(=O)n1 | inactive
8 | CC(=O)Nc1ccc(S(=O)(=O)Cl)cc1 | inactive
9 | CC(C)(C)C(=O)CCc1ccc(Cl)cc1 | inactive
10 | CC(=O)NNC(C)=O | inactive
11 | O=[N+]([O-])c1ccc(Cl)cc1Cl | inactive
12 | OCC1CC=CCC1 (stereo not given) | inactive
13 | C=CCN(CC=C)CC=C | inactive
14 | O=C(Cl)c1c(Cl)cccc1Cl | inactive
15 | NCCCN(CCO)CCO | inactive
16 | CC1=C(C(=O)O)N2C(=O)[C@@H](NC(=O)[C@H](N)C3=CCC=CC3)[C@H]2SC1 | inactive
17 | C#CC(O)C(CC)CCCC (stereo not given) | inactive
18 | C=C1CCC2CC1C2(C)C (stereo not given) | inactive
19 | CC(C)CCOCc1ccccc1 | inactive
20 | CC1(C)C(=O)N(Cl)C(=O)N1Br | inactive

Row | Structure (SMILES) | Potency
21 | CCOc1ccc(OCC)c(Cl)c1 | inactive
22 | c1ccc(-c2nc[nH]c2-c2ccccc2)cc1 | inactive
23 | CCOc1ccc2nc(S(N)(=O)=O)sc2c1 | inactive
24 | O=C1CC[C@@H](C(=O)O)N1 | inactive
25 | CCCCC(CC)C(=O)OCCOCCOCCOCCOC(=O)C(CC)CCCC (stereo not given) | inactive
26 | O=C(O)CNC(=O)CNC(=O)CNC(=O)CSC(=O)c1ccccc1 | inactive
27 | CC(O)CC(C)O (stereo not given) | inactive
28 | Clc1sc(Cl)c(Cl)c1Cl | inactive
29 | C/C=C(\C)C(C)=O | inactive
30 | CC1=NN(c2cccc(S(=O)(=O)O)c2)C(=O)C1 | inactive
31 | C=CCOC(=O)c1ccc(C(=O)OCC=C)c(C(=O)OCC=C)c1 | inactive
32 | Cc1ccc(N)cc1S(=O)(=O)O | inactive
33 | CC(C)(CO)[N+](=O)[O-] | inactive
34 | C[Si](C)(C)O[Si](O)(O)O | inactive
35 | CC(Cc1ccccc1)(NC(=O)CN)c1ccccc1 (stereo not given) | inactive
36 | N[C@@H](CCC(=O)O)C(=O)O | inactive
37 | C=C(C)C1CC=C(C)C(=O)C1 (stereo not given) | inactive
38 | CC(CO)(CO)[N+](=O)[O-] | inactive
39 | NNC(=O)CP(=O)(c1ccccc1)c1ccccc1 | inactive
40 | C=CCCC(=O)O | inactive
